According to PubChem BioAssay (NCI):
The panel holds about 79,000 compounds, 15% with a hit somewhere; the sample as a whole holds those more often. Activity calls are given as the source filed them. Cut-off read from the data, not from the text of the source: active = growth inhibition above about 70%; inactive = the rest.

How the values were obtained:
[1] = NCI Yeast Anticancer Drug Screen. Data for the rad50 strain (AID 155);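 note: 0% = growth of vehicle-only cultures of the same strain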; details: S. cerevisiae rad50 strain growth inhibition; at 50.0 µM; active compounds read high
Outline: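 Inhibition values express reduced yeast growth in compound-treated cultures relative to vehicle-treated controls.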

[2] = NCI Yeast Anticancer Drug Screen. Data for the mec2-1 strain (AID 157); details: S. cerevisiae mec2-1 strain, at 50.0 µM, active compounds read high
Outline: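 Cells of the genetically defined mec2-1 yeast strain are incubated with test compound. Inhibition of growth is calculated against vehicle-treated controls.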

[3] = NCI Yeast Anticancer Drug Screen. Data for the sgs1 mgt1 strain (AID 161);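 note: 0% = growth of cultures given vehicle only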; details: S. cerevisiae sgs1 mgt1 strain, at 50.0 µM, active compounds read high
Outline: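 Read-out: growth inhibition vs vehicle controls. Cells: mutant yeast strain deficient in DNA damage repair.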

[4] = NCI Yeast Anticancer Drug Screen. Data for the cln2 rad14 strain (AID 165);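 note: 0% = growth equal to vehicle treated cultures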; details: S. cerevisiae cln2 rad14 strain, at 50.0 µM, active compounds read high
Outline: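 The screen exposed genetically defined yeast (cln2 rad14) to test compounds and scored growth inhibition relative to vehicle-treated controls.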

[5] = NCI Yeast Anticancer Drug Screen. Data for the bub3 strain (AID 167); details: S. cerevisiae bub3 mutant strain, at 50.0 µM, active compounds read high
Outline: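 Steps: expose the mutant yeast strain to compound; grow alongside vehicle-treated cultures; measure growth; express inhibition against the vehicle cultures.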

[6] = NCI Yeast Anticancer Drug Screen. Data for the mlh1 rad18 strain (AID 175); details: S. cerevisiae mlh1 rad18 strain growth inhibition; at 50.0 µM; active compounds read high
Outline: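 Compound-treated yeast growth, normalised to vehicle controls. Strain bears defined DNA repair mutations.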

Measured: growth inhibition

CCOC(=O)C(C)(Br)C(Br)c1ccc([N+](=O)[O-])cc1 (configuration not stated)
active: [1] 96.8% | [2] 93.2% | [3] 96.9% | [5] 80.9% | [6] 97%
inactive: [4] 42.7%

O=C(C(=Cc1ccc(F)cc1)C(=O)c1ccccc1)c1ccccc1
inactive: [1] 1.75% | [2] 6.2% | [3] -12% | [4] 5.95% | [5] 3.35% | [6] 26.6%

Cc1cc(C)nc(N(C)CCN2CCCCC2)c1
inactive: [1] -6.5% | [2] -3.1% | [3] 3.4% | [4] -25.1% | [5] 5.45% | [6] -5.85%

Cc1ccc(S(=O)(=O)OC(F)(F)C(F)(F)F)cc1
inactive: [1] 7.8% | [2] 5.05% | [3] 7.95% | [4] -8.15% | [5] -4.05% | [6] 5.5%

O=C1CC2(C(=O)N1CN(Cc1ccccc1)Cc1ccccc1)c1ccccc1-c1ccccc12
inactive: [1] 34.5% | [2] 2.1% | [3] -5.55% | [4] 14.1% | [5] -1.1% | [6] 22.4%

Cc1c(Br)c(C)[n+]([O-])n1O
inactive: [1] 4% | [2] 8.75% | [3] 5.05% | [4] -17% | [5] 26.4% | [6] 0.2%

CC1(C)C(=O)CC[C@]2(C)[C@H]3C(=O)C=C4[C@H]5C[C@@](C)(C(=O)O)CC[C@]5(C)CC[C@@]4(C)[C@]3(C)CC[C@@H]12
inactive: [1] -4.8% | [2] -5.95% | [3] -3.85% | [4] -16.1% | [5] 0.15% | [6] -0.95%

COc1cccc(C2c3cc4c(cc3OC(N3CCCCC3)C2C)OCO4)c1OC (configuration not stated)
inactive: [1] 33.1% | [2] 30.8% | [3] 46.4% | [4] 19.8% | [5] 63% | [6] 61.8%

NC(Cc1ccccc1F)C(=O)O (configuration not stated)
inactive: [1] 5.95% | [2] -18.6% | [3] 5.4% | [4] 13.6% | [5] 4.9% | [6] 11.2%

Nc1ccccc1NC(=O)C(F)(F)F
inactive: [1] -2.45% | [2] -5.4% | [3] 3.3% | [4] -8.4% | [5] -8.75% | [6] 1.15%

Cc1ccc(C)c(C2NC(=O)c3ccccc3N2)c1 (configuration not stated)
inactive: [1] -15.8% | [2] -9.25% | [3] -44.8% | [4] -30.2% | [5] -52.2% | [6] -19.8%

CC1=NN2C(c3ccc(C)cc3)=CSC2=NC(C)(C)C1
inactive: [1] 20.6% | [2] -1.45% | [3] 2.45% | [4] 19.8% | [5] 5% | [6] -1.1%

O=[N+]([O-])c1ccccc1S(=O)(=O)N1CCCc2cc(Cl)ccc21
inactive: [1] -3% | [2] 4.15% | [3] 9.45% | [4] -12% | [5] 20.6% | [6] 13.4%

O=C(O)c1c[nH]c2cc(O)ccc2c1=O
inactive: [1] -0.5% | [2] 3.3% | [3] -4.75% | [4] -6.5% | [5] 15.3% | [6] -2.7%

COC1OC(OC2OC=C3C(=O)OC4CC(C)C2C34)C(O)C(O)C1O (configuration not stated)
inactive: [1] -17.1% | [2] -34.2% | [3] -18.7% | [4] -14.3% | [5] -33.4% | [6] -29.1%

Cc1ccc(C2(O)CCCCC2)cc1
inactive: [1] -9.8% | [2] -8.45% | [3] -32% | [4] 26.2% | [5] -8.95% | [6] 7.1%

CC/C(=N\NC(=O)c1ccncc1)c1ccc(Cl)cc1
inactive: [1] 1.1% | [2] 9.05% | [3] -3.15% | [4] 17.9% | [5] 2.9% | [6] -1.95%

COc1ccccc1/C=C1/Sc2scc(CC(=O)Nc3ccccc3)[n+]2C1=O
inactive: [1] 8.9% | [2] 4% | [3] 23.6% | [4] 17.7% | [5] -4.7% | [6] 24.8%

CC(=O)/C(=C/c1ccc(F)cc1)C(=O)CCN(C)C
inactive: [1] 8.15% | [2] 16.6% | [3] 20.9% | [4] 9.55% | [5] -11.5% | [6] -22.2%

COc1cc(CNc2nc3c(N)cc(C(F)(F)F)cc3nc2-c2ccccc2)cc(OC)c1OC
inactive: [1] 0.25% | [2] -9.35% | [3] 6.6% | [4] 17.6% | [5] -11.3% | [6] -25.6%

O=C(NNC1=NCCN1)c1ccco1
inactive: [1] -7.5% | [2] -21.1% | [3] -9.8% | [4] -32.4% | [5] -2.3% | [6] -2.25%

CCc1cccc(C(C)(C)C)c1NC(=S)N/C=C(/C#N)C(N)=O
inactive: [1] 8.2% | [2] -7.45% | [3] 16.9% | [4] 13.7% | [5] -15.9% | [6] 11.8%

C/C(=N/O)c1ccc[cH-]1.[Fe+2].c1cc[cH-]c1
inactive: [1] 20.1% | [2] -5.3% | [3] 0.45% | [4] -0.8% | [5] -8.4% | [6] -11.5%

CCCCNC(=O)c1cccc(OC)c1OC
inactive: [1] 2.25% | [2] -1.55% | [3] 4.3% | [4] 2.35% | [5] -5.65% | [6] 3.45%

CCOC(=O)c1cnc2cc3c(cc2c1Nc1ccc2c(c1)OCO2)OCO3
inactive: [1] 12.4% | [2] 13.3% | [3] 6.85% | [4] 3.6% | [5] 0% | [6] 20%

CCCC1C(CC)C(NC)C(C#N)(C#N)C1(C#N)C#N (configuration not stated)
inactive: [1] 7.05% | [2] 38.9% | [3] 8.95% | [4] 26.3% | [5] 8.3% | [6] 7.25%

O=c1c2cc(S(=O)(=O)Nc3ccccc3Cl)ccc2ncn1NS(=O)(=O)c1ccc(Br)cc1
inactive: [1] 35.2% | [2] 1.8% | [3] 31.9% | [4] -0.4% | [5] 19.5% | [6] 23.9%

O=C(NC(c1ccccc1)C(O)c1ccccc1)C(Cl)Cl (configuration not stated)
inactive: [1] -5.45% | [2] -14.8% | [3] -1.95% | [4] -4.65% | [5] -0.75% | [6] 2.65%

C/C(=N\[N+](C)(C)C)c1ccc2ccccc2c1
inactive: [1] 9.65% | [2] -2.45% | [3] -1.6% | [4] 5.5% | [5] -6% | [6] -9.6%

COC(=O)/C=C(\C(=O)c1ccccc1)c1ccccc1
inactive: [1] 6.05% | [2] 4.25% | [3] -4.1% | [4] 8.95% | [5] 0.3% | [6] 11.9%

O=C1CSC(=S)N1Nc1ccccc1
inactive: [1] 2.45% | [2] -22.2% | [3] 22.2% | [4] 3.15% | [5] -15.8% | [6] -10.1%

O=C(CBr)c1cc2ncccc2c2ccccc12
active: [4] 98.6% | [5] 99%
inactive: [1] 46.6% | [2] 51% | [3] 62.2% | [6] 68.9%

Cn1c(=O)c2c(nc(Br)n2CC(=O)CF)n(C)c1=O
inactive: [1] 13.2% | [2] 10.8% | [3] -3.75% | [4] -24.4% | [5] 8% | [6] 20.4%

CC1(C)SC2C(C(=O)O)N=C(Cc3ccccc3)N2C1C(=O)O (configuration not stated)
inactive: [1] 3.2% | [2] -17.9% | [3] -23.4% | [4] 1.45% | [5] -34% | [6] -7.05%

CCOC(CSc1cc(C)c2ccccc2n1)OCC
inactive: [1] 14.1% | [2] -0.05% | [3] -11.2% | [4] 3.35% | [5] 0.2% | [6] -15.2%

CN(C(=O)CCCO)c1cc([N+](=O)[O-])ccc1OCc1ccccc1
inactive: [1] 7.6% | [2] 2.8% | [3] -1.2% | [4] -0.8% | [5] 0.7% | [6] -0.75%

CC(=O)OCCc1nnnn1C
inactive: [1] 4.9% | [2] -9.95% | [3] -14.6% | [4] -22.5% | [5] 2.45% | [6] 10.4%

Nc1c(-c2nc3ccccc3[nH]2)sc(=S)n1-c1ccc(Cl)cc1
inactive: [1] -11.6% | [2] -30.7% | [3] 2.75% | [4] 8.9% | [5] 7.8% | [6] -6.5%

COC(=O)c1cccc(Cl)n1
inactive: [1] 4.7% | [2] -16.8% | [3] -6.95% | [4] 1.05% | [5] 10.4% | [6] 7.85%

CCCCCCCCCCCCOC1C(COCCN2CCCCC2)OC2OC(C)(C)OC21 (configuration not stated)
active: [1] 92.6% | [2] 93.4% | [3] 89.7% | [4] 90% | [5] 88% | [6] 90.2%

COc1ccc(/C=C/C(=N\NC(=O)c2ccccc2)c2sc(Nc3ccc([N+](=O)[O-])cc3)nc2C)cc1OC
inactive: [1] -13.3% | [2] 2.5% | [3] 11.1% | [4] 22.8% | [5] 30.8% | [6] -9.85%

CC(=O)Nc1ccc(O)c(C(=O)O)c1
inactive: [1] -8.6% | [2] 7.3% | [3] -8.55% | [4] -6% | [5] 24.1% | [6] -24.4%
